Assay results from PubChem BioAssay.
Unmarked numbers belong to inactive results. Results filed as inconclusive are left out. Calls of active or inactive are those of the source.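 Rule for the calls, unless noted: active = GFP response above 150% of the DMSO level; inconclusive = fewer than 70 events counted for a yeast strain; inactive = the rest.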

Assays:
[1] = TOR pathway reporter MEP2-GFP, retest of hits – S. cerevisiae, flow cytometry GFP, cherry picks, confirmation (AID 2272;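 active = GFP response above 150% of the DMSO control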;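 note: ratio of well signal to plate DMSO mean so 100% equals DMSO level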); details: S. cerevisiae MEP2-GFP strain, 3 h, at 10 µM, active compounds read high
[2] = yeast AGP1-GFP fluorescence change, single-dose – cell-based, flow cytometry, S. cerevisiae, cherry picks, confirmation (AID 2273);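 note: median GFP channel fluorescence over the whole cell population gate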; details: S. cerevisiae AGP1-GFP strain, 3 h, at 10 µM
[3] = molecular target: Beta-2 adrenergic receptor (Homo sapiens) (UniProt P07550); assay: agonist-induced loss of surface beta2AR – cell-based, FAP fluorogen, flow cytometry, validation set, pilot screen (AID 504459;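 active = percent response above 42, roughly 3 SD of non-fluorescent test compounds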;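 note: agonist-driven loss of surface beta2AR via internalization measured by FAP dye flow cytometry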); details: Am2.2-beta2AR cells, at 10 µM, active compounds read high
Chain of Beta-2 adrenergic receptor (Homo sapiens) (P07550 whole entry, looked up, the tested form may be a part): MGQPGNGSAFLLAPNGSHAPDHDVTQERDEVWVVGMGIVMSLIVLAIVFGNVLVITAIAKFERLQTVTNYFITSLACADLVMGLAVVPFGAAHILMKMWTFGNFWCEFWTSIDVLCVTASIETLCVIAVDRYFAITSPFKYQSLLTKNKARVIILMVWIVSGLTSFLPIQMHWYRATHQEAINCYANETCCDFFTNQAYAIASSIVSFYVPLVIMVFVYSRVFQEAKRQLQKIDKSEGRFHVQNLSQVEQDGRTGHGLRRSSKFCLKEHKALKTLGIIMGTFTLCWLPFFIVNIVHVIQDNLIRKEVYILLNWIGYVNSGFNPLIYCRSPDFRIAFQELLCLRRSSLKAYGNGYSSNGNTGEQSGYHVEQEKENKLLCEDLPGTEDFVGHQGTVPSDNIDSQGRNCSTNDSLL

[4] = yeast AGP1-GFP level changes, GLN3 branch – cell-based, multiplex flow cytometry, S. cerevisiae, primary screen (AID 1887;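 active = GFP signal above the screen-wide mean plus 3 SD, that is over about 124.5% of the solvent control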;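 note: AGP1-GFP fusion strain of S. cerevisiae within a five-strain barcoded multiplex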); details: 3 h, at 10 µM, active compounds read high

O=C1NC(=O)N(c2ccccc2)C(=O)/C1=C/c1ccc(Sc2ccccc2)o1
GFP response vs DMSO [1]: 108%
GFP response, % of DMSO [2]: 91.7%

Nc1ccc(N=Nc2ccccc2)cc1
GFP response vs DMSO [1]: 103%
GFP response, % of DMSO [2]: 93.4%

O=[N+]([O-])c1ccc(N2CCNCC2)cc1Sc1ccccn1
GFP response vs DMSO [1]: 97.8%
GFP response, % of DMSO [2]: 97.2%

COc1cc(/C=C/C(=O)c2c(O)n(CCc3ccccc3)c(=O)[nH]c2=O)ccc1O
GFP response vs DMSO [1]: 98.8%
GFP response, % of DMSO [2]: 102%

Cc1cc(C=C2C(=O)N(C)C(=S)N(C)C2=O)c(C)n1-c1ccncc1
GFP response vs DMSO [1]: 113%
GFP response, % of DMSO [2]: 100%

CC12CN3CC(C)(CN(C1)C3c1cccnc1)C2=O (stereo not given)
response [3]: 1.06%

CN1C(=O)C(=Cc2ccc(SC3CCCCC3)o2)C(=O)N(C)C1=O
GFP response vs DMSO [1]: 98.8%
GFP response, % of DMSO [2]: 101%

C#CCOc1cc(C2C3=C(COC3=O)Nc3cc4c(cc32)OCO4)ccc1OC (stereo not given)
GFP response vs DMSO [1]: 117%
GFP response, % of DMSO [2]: 103%

Cc1ccc(N2C(=O)NC(=O)/C(=C\c3cn(CC(=O)O)c4ccccc34)C2=O)cc1
GFP response vs DMSO [1]: 100%
GFP response, % of DMSO [2]: 98.9%

O=C1NC(=O)N(CCC2=CCCCC2)C(=O)/C1=C/c1cccs1
GFP response vs DMSO [1]: 96.2%
GFP response, % of DMSO [2]: 84%

O=C1NC(=O)N(CCc2ccc(F)cc2)C(=O)/C1=C/c1cccs1
GFP response vs DMSO [1]: 94.4%
GFP response, % of DMSO [2]: 101%

CN1C(=O)NC(=O)/C(=C\C=C\c2ccccc2[N+](=O)[O-])C1=O
GFP response vs DMSO [1]: 105%
GFP response, % of DMSO [2]: 108%

CN1C(=O)C(=Cc2ccc(Sc3ccccc3)o2)C(=O)N(C)C1=S
GFP response vs DMSO [1]: 106%
GFP response, % of DMSO [2]: 99.3%

Nc1ccc2ccc3cccc[n+]3c2c1
GFP response vs DMSO [1]: 257% (active)
GFP response, % of DMSO [2]: 110%

O=C1NC(=S)NC(=O)C1=Cc1ccc2c(c1)CCN2CCCCl
GFP response vs DMSO [1]: 103%
GFP response, % of DMSO [2]: 87.8%

O=C1C=Cc2ccccc2C1=O
response [3]: -20.4%

CCOC(=O)c1cncn1C(C)c1ccccc1 (stereo not given)
GFP response, % of DMSO [4]: 95%
response [3]: -9.36%

O=C(O)c1[nH]c(=O)[nH]c(=O)c1F
GFP response vs DMSO [1]: 101%
GFP response, % of DMSO [2]: 102%

O=C1NC(=O)N(Cc2ccco2)C(=O)/C1=C\c1ccc(-c2ccc(F)cc2)o1
GFP response vs DMSO [1]: 99.3%
GFP response, % of DMSO [2]: 100%

O=C1NC(=O)C(=Cc2ccc(Sc3ccccc3)o2)C(=O)N1
GFP response vs DMSO [1]: 92%
GFP response, % of DMSO [2]: 83.6%

Fc1ccc(C(OCCN2CCCC2)c2ccc(Br)cc2)cc1 (stereo not given)
response [3]: 11.4%

CCCCn1c(=O)c(C(=O)Nc2ccsc2C(=O)OC)c(O)c2ccccc21
GFP response vs DMSO [1]: 101%
GFP response, % of DMSO [2]: 102%

N#CC(C#N)=Cc1ccc(N2CCCC2)cc1
GFP response vs DMSO [1]: 112%
GFP response, % of DMSO [2]: 109%

CC(C)[C@@]1(NC(=O)[C@@H]2C[C@@H]3c4cccc5[nH]cc(c45)C[C@H]3N(C)C2)O[C@@]2(O)[C@@H]3CCCN3C(=O)[C@H](Cc3ccccc3)N2C1=O
response [3]: -14.6%

CCNC(=O)[C@H]1O[C@@H](n2cnc3c(N)ncnc32)[C@H](O)[C@@H]1O
GFP response, % of DMSO [4]: 91.5%
response [3]: 0.15%

O=c1oc2ccccc2c(O)c1[C@H]1c2ccc(O)cc2Oc2c1c(=O)oc1ccccc21
GFP response vs DMSO [1]: 102%
GFP response, % of DMSO [2]: 90.4%

C[C@H]1CCCC(=O)CCCCCc2cc(O)cc(O)c2C(=O)O1
response [3]: -25.5%

C[C@]12CCC(=O)C(O)=C1CC[C@@H]1[C@@H]2CC[C@]2(C)C(=O)CC[C@@H]12
GFP response vs DMSO [1]: 102%
GFP response, % of DMSO [2]: 101%
response [3]: 4.26%

C[C@]12CCC(=O)C=C1CC[C@@H]1[C@@H]2C(=O)C[C@]2(C)C(=O)CC[C@@H]12
response [3]: -22.9%

Cc1c2ccncc2c(C)c2c1[nH]c1ccccc12
response [3]: -323%

CC1(C)OC(c2ccccc2)=C/C(=C/C=C2C(=O)NC(=S)NC2=O)O1
GFP response vs DMSO [1]: 145%
GFP response, % of DMSO [2]: 92.3%

O=C1NC(=O)N(CCc2ccc(F)cc2)C(=O)/C1=C/c1ccco1
GFP response vs DMSO [1]: 94.4%
GFP response, % of DMSO [2]: 99.8%

CCN1C(=O)NC(=O)/C(=C\c2cn(CC(=O)N3CCCC3)c3ccccc23)C1=O
GFP response vs DMSO [1]: 106%
GFP response, % of DMSO [2]: 102%

COc1cc(/C=C2\C(=O)NC(=O)N(c3ccccc3)C2=O)c([N+](=O)[O-])cc1OC
response [3]: 0.05%

Cc1nc2ccccc2c(=O)n1-c1ccc(C(=O)O)cc1
response [3]: 0.79%

c1cnc2c(c1)ccc1ncccc12
response [3]: -15%

CCCC(=O)OCC[N+](C)(C)C
response [3]: 9.88%

CCCC(C)(COC(N)=O)COC(=O)NC(C)C (stereo not given)
response [3]: -23.9%
